In PubChem BioAssay (NCI):
About 79,000 compounds went through this panel and 15% of them were active in at least one assay; those are over-represented in the sample as a whole. Values without a mark were called inactive. Activity calls are given as the source filed them. No stated cut-off is given here; in the data, active means growth inhibition above about 70%; inactive means the rest.

Tests used:
[1] = NCI Yeast Anticancer Drug Screen. Data for the rad50 strain (AID 155);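 further: 0% = growth of vehicle-only cultures of the same strain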; details: S. cerevisiae rad50 strain growth inhibition, active compounds read high
Outline: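 Growth of the mutant yeast was measured after compound exposure and referenced to vehicle-treated cultures.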

[2] = NCI Yeast Anticancer Drug Screen. Data for the mec2-1 strain (AID 157); details: S. cerevisiae mec2-1 strain, active compounds read high
Outline: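 Test agents were screened against the mec2-1 yeast strain, with defined DNA repair or cell cycle alteration. Growth was scored as inhibition against vehicle-only controls.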

[3] = NCI Yeast Anticancer Drug Screen. Data for the sgs1 mgt1 strain (AID 161);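 further: 0% = growth of cultures given vehicle only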; details: S. cerevisiae sgs1 mgt1 strain, active compounds read high
Outline: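 Mutant yeast exposed to compound; growth scored against vehicle-only wells.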

[4] = NCI Yeast Anticancer Drug Screen. Data for the cln2 rad14 strain (AID 165);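 further: 0% = growth equal to vehicle treated cultures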; details: S. cerevisiae cln2 rad14 strain, active compounds read high
Outline: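 Growth of compound-exposed yeast (cln2 rad14 genotype) measured and expressed as inhibition relative to vehicle.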

[5] = NCI Yeast Anticancer Drug Screen. Data for the bub3 strain (AID 167); details: S. cerevisiae bub3 mutant strain, active compounds read high
Outline: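 Whole-cell yeast assay. The mutant strain was incubated with compounds, and growth inhibition was determined by comparison with vehicle-treated cells.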

[6] = NCI Yeast Anticancer Drug Screen. Data for the mlh1 rad18 strain (AID 175); details: S. cerevisiae mlh1 rad18 strain growth inhibition, active compounds read high
Outline: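 In this whole-cell yeast screen, a strain with altered DNA damage repair is challenged with compound, and its growth is measured against matched vehicle-treated controls.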

[7] = at 5.0 µM (retest, dose inferred, filed as 0.5)
[8] = at 50.0 µM (retest, dose inferred, filed as 5.0)

With `NC(=S)N/N=C1\CCCCc2ccccc21` the growth inhibition [1, 7] was 5%, the growth inhibition [1, 8] was 85% (active) and the growth inhibition ([1]; at 50.0 µM) was 85.7% (active). For the same compound, the growth inhibition [2, 7] was -19%, the growth inhibition [2, 8] was 83% (active) and the growth inhibition ([2]; at 50.0 µM) was 89.5% (active). For the same compound, the growth inhibition [3, 7] was 4%, the growth inhibition [3, 8] was 87% (active) and the growth inhibition ([3]; at 50.0 µM) was 83.8% (active). For the same compound, the growth inhibition [4, 7] was 13%, the growth inhibition [4, 8] was 80% (active) and the growth inhibition ([4]; at 50.0 µM) was 83.8% (active). For the same compound, the growth inhibition [5, 7] was 17%, the growth inhibition [5, 8] was 88% (active) and the growth inhibition ([5]; at 50.0 µM) was 79.1% (active). For the same compound, the growth inhibition [6, 7] was 5%, the growth inhibition [6, 8] was 91% (active) and the growth inhibition ([6]; at 50.0 µM) was 84.2% (active).

In the case of `CCCCCCCCCCCCOC(=O)C[N+]1(C)CCCCC1`, the growth inhibition [1, 7] was 92% (active), the growth inhibition [1, 8] was 99% (active) and the growth inhibition ([1]; at 50.0 µM) was 43.5%. For the same compound, the growth inhibition [2, 7] was 93% (active), the growth inhibition [2, 8] was 99% (active) and the growth inhibition ([2]; at 50.0 µM) was 99.8% (active). The growth inhibition [3, 7] was 99% (active), the growth inhibition [3, 8] was 99% (active) and the growth inhibition ([3]; at 50.0 µM) was 39.4%. For the same compound, the growth inhibition [4, 7] was 67%, the growth inhibition [4, 8] was 99% (active) and the growth inhibition ([4]; at 50.0 µM) was 98.5% (active). The growth inhibition [5, 7] was 99% (active), the growth inhibition [5, 8] was 99% (active) and the growth inhibition ([5]; at 50.0 µM) was 99.7% (active). For the same compound, the growth inhibition [6, 7] was 33%, the growth inhibition [6, 8] was 99% (active) and the growth inhibition ([6]; at 50.0 µM) was 99.5% (active).

With `CC1SC2(C(=O)Nc3ccc(Br)cc32)N(c2ccc(Cl)cc2)C1=O` (configuration not stated) the growth inhibition [1, 7] was 13%, the growth inhibition [1, 8] was 99% (active) and the growth inhibition ([1]; at 50.0 µM) was 50.4%. The growth inhibition [2, 7] was 2%, the growth inhibition [2, 8] was 99% (active) and the growth inhibition ([2]; at 50.0 µM) was 99.5% (active). The growth inhibition [3, 7] was -2%, the growth inhibition [3, 8] was 98% (active) and the growth inhibition ([3]; at 50.0 µM) was 56.1%. For the same compound, the growth inhibition [4, 7] was -3%, the growth inhibition [4, 8] was 95% (active) and the growth inhibition ([4]; at 50.0 µM) was 90.8% (active). The growth inhibition [5, 7] was 15%, the growth inhibition [5, 8] was 99% (active) and the growth inhibition ([5]; at 50.0 µM) was 96.9% (active). The growth inhibition [6, 7] was 10%, the growth inhibition [6, 8] was 99% (active) and the growth inhibition ([6]; at 50.0 µM) was -8.55%.

For `CC(=O)c1c2c(cc3c1CC1(Cc4ccccc4C1=O)C3)CCC2` (configuration not stated), the growth inhibition [1, 7] was -4%, the growth inhibition [1, 8] was 79% (active) and the growth inhibition ([1]; at 50.0 µM) was 36.7%. For the same compound, the growth inhibition [2, 7] was -27%, the growth inhibition [2, 8] was 88% (active) and the growth inhibition ([2]; at 50.0 µM) was 42.8%. For the same compound, the growth inhibition [3, 7] was -36%, the growth inhibition [3, 8] was 87% (active) and the growth inhibition ([3]; at 50.0 µM) was 60%. For the same compound, the growth inhibition [4, 7] was 27%, the growth inhibition [4, 8] was 29% and the growth inhibition ([4]; at 50.0 µM) was 46.4%. For the same compound, the growth inhibition [5, 7] was -4%, the growth inhibition [5, 8] was 89% (active) and the growth inhibition ([5]; at 50.0 µM) was 63.8%. The growth inhibition [6, 7] was -11%, the growth inhibition [6, 8] was 73% (active) and the growth inhibition ([6]; at 50.0 µM) was 61.5%.

In the case of `CC(=O)OC1C(O)C(C)OC(OC(=O)C2CCC3C(C2)OC2(CC(OC(=O)/C=C/c4ccccc4)C(C)CO2)C32CO2)C1OC1OC(C)C(O)C(O)C1O` (configuration not stated), the growth inhibition [1, 7] was 23%, the growth inhibition [1, 8] was 97% (active) and the growth inhibition ([1]; at 50.0 µM) was 88% (active). The growth inhibition [2, 7] was 18%, the growth inhibition [2, 8] was 98% (active) and the growth inhibition ([2]; at 50.0 µM) was 89.9% (active). For the same compound, the growth inhibition [3, 7] was 26%, the growth inhibition [3, 8] was 98% (active) and the growth inhibition ([3]; at 50.0 µM) was 47.1%. The growth inhibition [4, 7] was 17%, the growth inhibition [4, 8] was 92% (active) and the growth inhibition ([4]; at 50.0 µM) was 75.6% (active). The growth inhibition [5, 7] was 21%, the growth inhibition [5, 8] was 97% (active) and the growth inhibition ([5]; at 50.0 µM) was 88% (active). The growth inhibition [6, 7] was 34%, the growth inhibition [6, 8] was 97% (active) and the growth inhibition ([6]; at 50.0 µM) was 88% (active).

With `CC(C)=CCc1ccc(O)cc1` the growth inhibition [1, 7] was -24%, the growth inhibition [1, 8] was 97% (active) and the growth inhibition ([1]; at 50.0 µM) was -3.15%. The growth inhibition [2, 7] was 5%, the growth inhibition [2, 8] was 98% (active) and the growth inhibition ([2]; at 50.0 µM) was 25.1%. For the same compound, the growth inhibition [3, 7] was -13%, the growth inhibition [3, 8] was 98% (active) and the growth inhibition ([3]; at 50.0 µM) was -24.1%. For the same compound, the growth inhibition [4, 7] was 5%, the growth inhibition [4, 8] was 96% (active) and the growth inhibition ([4]; at 50.0 µM) was 34.8%. For the same compound, the growth inhibition [5, 7] was -10%, the growth inhibition [5, 8] was 99% (active) and the growth inhibition ([5]; at 50.0 µM) was 53.9%. The growth inhibition [6, 7] was 1%, the growth inhibition [6, 8] was 97% (active) and the growth inhibition ([6]; at 50.0 µM) was 1.75%.

For `CCN(CC)CCCCCCNc1cc(C)cc2cccnc12`, the growth inhibition [1, 7] was 7%, the growth inhibition [1, 8] was 59% and the growth inhibition ([1]; at 50.0 µM) was 65.9%. It also gave a growth inhibition [2, 7] of 7%, a growth inhibition [2, 8] of 61% and a growth inhibition ([2]; at 50.0 µM) of 19.9%. The growth inhibition [3, 7] was 20%, the growth inhibition [3, 8] was 81% (active) and the growth inhibition ([3]; at 50.0 µM) was 74% (active). For the same compound, the growth inhibition [4, 7] was 9%, the growth inhibition [4, 8] was 52% and the growth inhibition ([4]; at 50.0 µM) was 72.8% (active). The growth inhibition [5, 7] was 14%, the growth inhibition [5, 8] was 76% (active) and the growth inhibition ([5]; at 50.0 µM) was 18.9%. For the same compound, the growth inhibition [6, 7] was 10%, the growth inhibition [6, 8] was 74% (active) and the growth inhibition ([6]; at 50.0 µM) was 59.6%.

For `CC(=O)Nc1ccc2c(ccc3cccc[n+]32)c1`, the growth inhibition [1, 7] was -2%, the growth inhibition [1, 8] was 0% and the growth inhibition ([1]; at 50.0 µM) was 96.7% (active). For the same compound, the growth inhibition [2, 7] was -10%, the growth inhibition [2, 8] was -6% and the growth inhibition ([2]; at 50.0 µM) was 97.2% (active). For the same compound, the growth inhibition [3, 7] was 1%, the growth inhibition [3, 8] was 10% and the growth inhibition ([3]; at 50.0 µM) was 95.8% (active). The growth inhibition [4, 7] was -2%, the growth inhibition [4, 8] was -6% and the growth inhibition ([4]; at 50.0 µM) was 95.2% (active). The growth inhibition [5, 7] was -7%, the growth inhibition [5, 8] was -13% and the growth inhibition ([5]; at 50.0 µM) was 96.5% (active). For the same compound, the growth inhibition [6, 7] was -1%, the growth inhibition [6, 8] was -3% and the growth inhibition ([6]; at 50.0 µM) was 96.3% (active).

For `COc1ccc(C(=O)C2OC2c2ccccc2)cc1` (configuration not stated), the growth inhibition [1, 7] was -2%, the growth inhibition [1, 8] was 23% and the growth inhibition ([1]; at 50.0 µM) was 42.4%. For the same compound, the growth inhibition [2, 7] was -6%, the growth inhibition [2, 8] was 9% and the growth inhibition ([2]; at 50.0 µM) was 15.4%. For the same compound, the growth inhibition [3, 7] was -1%, the growth inhibition [3, 8] was 20% and the growth inhibition ([3]; at 50.0 µM) was 30%. The growth inhibition [4, 7] was -32%, the growth inhibition [4, 8] was 3% and the growth inhibition ([4]; at 50.0 µM) was 20.1%. It also gave a growth inhibition [5, 7] of 3%, a growth inhibition [5, 8] of 18% and a growth inhibition ([5]; at 50.0 µM) of 58.5%. It also gave a growth inhibition [6, 7] of 7%, a growth inhibition [6, 8] of 59% and a growth inhibition ([6]; at 50.0 µM) of 34.7%.
